Measurements taken from PubChem BioAssay AID1159580 (chemical genetic matrix, 2015).
The campaign covered roughly 5,500 compounds. About 2,000 (36%) were called active. Another 18% or so got no clear call; they are omitted. Cut-off read from the data, not from the text of the source: active = normalized growth mostly below about 0.91 (no sharp cut-off); inconclusive = no clear call, values can overlap the other calls; inactive = mostly above about 0.92. The list shows a part of the results.

Assay: chemical genetic growth profiling, strain panel (AID 1159580);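 note: tested at 20 µM; growth read once vehicle control cultures reached saturation at 30 °C; 1 = growth at the plate median or of vehicle wells; lower values mean less growth of the strain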
Settings: S. cerevisiae deletion strains, growth OD
[1] = locus YAL013W, strain DEP1, hits give low values
[2] = locus YGR078C, strain PAC10, hits give low values
[3] = locus YJR075W, strain HOC1, hits give low values
[4] = locus YMR263W, strain SAP30, hits give low values
[5] = locus YPL055C, strain LGE1, hits give low values
[6] = locus YBR229C, strain ROT2, hits give low values
[7] = locus YDL101C, strain DUN1, hits give low values
[8] = locus YDR150W, strain NUM1, hits give low values
[9] = locus YEL061C, strain CIN8, hits give low values
[10] = locus YHR030C, strain SLT2, hits give low values
[11] = locus YHR087W, strain rtc3, hits give low values
[12] = locus YJR043C, strain POL32, hits give low values
[13] = locus YLR039C, strain RIC1, hits give low values
[14] = locus YLR058C, strain SHM2 (second series), hits give low values
[15] = locus YLR085C, strain ARP6, hits give low values
[16] = locus YLR262C, strain YPT6, hits give low values
[17] = locus YML094W, strain GIM5, hits give low values
[18] = locus YMR219W, strain ESC1, hits give low values
[19] = locus YNL153C, strain GIM3, hits give low values
[20] = locus YNL298W, strain CLA4 (second series), hits give low values
[21] = locus YNL322C, strain KRE1, hits give low values
[22] = locus YNR030W, strain Alg12, hits give low values
[23] = locus YPL241C, strain CIN2, hits give low values
[24] = locus YPR135W, strain CTF4, hits give low values

Measured: normalized growth

c1ccc2c(c1)OCC(C1=NCCN1)O2 (stereo not drawn)
inactive: [1] 1.02 | locus YAL040C, strain CLN3, hits give low values 1 | locus YCL061C, strain MRC1 (second series), hits give low values 1 | locus YDR363W, strain ESC2, hits give low values 1.03 | locus YER002W, strain NOP16, hits give low values 0.987 | [2] 1.01 | locus YGR229C, strain SMI1, hits give low values 1.02 | [3] 1 | [4] 1.02 | locus YMR307W, strain GAS1, hits give low values 0.996 | locus YNL175C, strain NOP13, hits give low values 1.02 | locus YNL197C, strain WHI3, hits give low values 1.01 | locus YNL224C, strain SQS1, hits give low values 1.01 | locus YOR083W, strain WHI5 (second series), hits give low values 0.996 | [5] 1.01

C/C(=N/OC(=O)c1ccc(Cl)cc1)c1ccc(F)cc1
active: [9] 0.889 | [10] 0.448 | [12] 0.914 | [3] 0.847 | [13] 0.515 | [15] 0.598 | [16] 0.462 | [17] 0.809 | [19] 0.908 | [22] 0.879 | locus YOL006C, strain TOP1, hits give low values 0.467 | [5] 0.811 | [23] 0.829
inactive: [1] 0.946 | [6] 0.96 | [7] 0.952 | [8] 0.913 | [2] 0.961 | [11] 0.953 | [14] 0.982 | [18] 0.957 | [4] 0.939 | locus YNL128W, strain TEP1, hits give low values 0.943 | [20] 0.85 | [21] 0.975 | [24] 0.763

N/C(=N/OC(=O)c1ccc(Cl)cc1)c1ccc(F)cc1F
active: locus YDL132W, strain cdc53, hits give low values 0.879 | locus YDL214C, strain PRR2, hits give low values 0.559 | locus YDR054C, strain cdc34, hits give low values 0.871 | locus YDR477W, strain SNF1, hits give low values 0.491 | locus YER123W, strain YCK3, hits give low values 0.482 | locus YER133W, strain GLC7, hits give low values 0.446 | locus YFL009W, strain cdc4, hits give low values 0.872 | locus YFR019W, strain FAB1, hits give low values 0.541 | locus YGR040W, strain KSS1, hits give low values 0.505 | locus YGR052W, strain FMP48, hits give low values 0.487 | locus YGR092W, strain DBF2, hits give low values 0.305 | [10] 0.139 | locus YHR079C, strain IRE1, hits give low values 0.244 | locus YHR082C, strain KSP1, hits give low values 0.465 | locus YHR205W, strain SCH9, hits give low values 0.21 | locus YJL095W, strain BCK1, hits give low values 0.243 | locus YJL157C, strain FAR1, hits give low values 0.543 | locus YJR016C, strain ILV3, hits give low values 0.892 | locus YJR066W, strain TOR1 (second series), hits give low values 0.239 | locus YJR066W, strain TOR1, hits give low values 0.309 | locus YKL067W, strain YNK1, hits give low values 0.631 | locus YKL101W, strain HSL1, hits give low values 0.593 | locus YKL193C, strain SDS22, hits give low values 0.887 | locus YKL203C, strain TOR2, hits give low values 0.384 | locus YLR113W, strain HOG1, hits give low values 0.348 | locus YLR133W, strain CKI1, hits give low values 0.659 | locus YLR403W, strain SFP1, hits give low values 0.419 | locus YML070W, strain DAK1, hits give low values 0.556 | locus YMR205C, strain PFK2 (second series), hits give low values 0.684 | locus YMR277W, strain FCP1, hits give low values 0.881 | locus YNL006W, strain LST8, hits give low values 0.896 | locus YNL020C, strain ARK1, hits give low values 0.579 | locus YNL161W, strain CBK1, hits give low values 0.894 | locus YNL183C, strain NPR1, hits give low values 0.37 | locus YNL207W, strain RIO2, hits give low values 0.854 | locus YNL307C, strain MCK1 (second series), hits give low values 0.38 | locus YOL078W, strain AVO1, hits give low values 0.879 | locus YOL136C, strain PFK27, hits give low values 0.542 | locus YOR119C, strain RIO1, hits give low values 0.463 | locus YOR231W, strain MKK1, hits give low values 0.276 | locus YOR329C, strain SCD5, hits give low values 0.899 | locus YPL031C, strain PHO85, hits give low values 0.395 | locus YPL153C, strain RAD53, hits give low values 0.398 | locus YPL204W, strain HRR25, hits give low values 0.425 | locus YPL256C, strain CLN2, hits give low values 0.368 | strain TSCII, hits give low values 0.878
inactive: locus YAR019C, strain CDC15, hits give low values 0.896 | locus YBL105C, strain PKC1, hits give low values 0.917 | locus YBR135W, strain CKS1, hits give low values 0.9 | locus YBR136W, strain MEC1, hits give low values 0.921 | locus YBR160W, strain CDC28, hits give low values 0.903 | locus YDL017W, strain CDC7, hits give low values 0.923 | locus YDL028C, strain MPS1, hits give low values 0.916 | [7] 0.94 | locus YDL108W, strain KIN28, hits give low values 0.914 | locus YDR052C, strain DBF4, hits give low values 0.913 | locus YDR226W, strain ADK1, hits give low values 0.899 | locus YFL029C, strain CAK1, hits give low values 0.889 | locus YFR003C, strain YPI1, hits give low values 0.919 | locus YFR028C, strain CDC14, hits give low values 0.916 | locus YIL147C, strain SLN1, hits give low values 0.91 | locus YJL128C, strain PBS2, hits give low values 0.977 | locus YKL048C, strain ELM1, hits give low values 0.821 | locus YMR001C, strain CDC5, hits give low values 0.891 | locus YNL222W, strain SSU72, hits give low values 0.913 | locus YOR061W, strain CKA2, hits give low values 0.731 | locus YPL209C, strain IPL1, hits give low values 0.902 | locus YPR025C, strain CCL1, hits give low values 0.898 | locus YPR106W, strain ISR1, hits give low values 0.947 | locus YPR111W, strain DBF20, hits give low values 0.936 | strain NNK1, hits give low values 0.917

C/C(=N/NC1=NCCN1)c1ccc(F)cc1
inactive: [1] 1.01 | [6] 0.993 | locus YCL061C, strain MRC1, hits give low values 0.997 | [7] 0.979 | [8] 0.907 | [9] 1.01 | [2] 0.995 | [10] 1.01 | [11] 0.987 | [12] 1 | [3] 0.992 | locus YKL190W, strain CNB1, hits give low values 1.01 | [13] 1.04 | [14] 1.01 | [15] 0.996 | [16] 0.997 | [17] 0.996 | [18] 1 | [4] 0.998 | [19] 0.987 | [20] 1.02 | [21] 1 | [22] 1.01 | [5] 1.01 | [23] 1.03 | [24] 1.02
